Data: the supplement of paper PMC10849652
The full data set covers some 7,900 targets. This sample favours those with a hit. About 0.6% of all pairs of compound and target were hits.

Tests used:
Assay in all cases: log2 fold change, soluble protein after heating vs DMSO (PISA); higher = thermal stabilisation; K562 cells, 10 uM, 30 min; active = over 0.2 and 3.5 SD of the protein, either way, in both replicates (recomputed)
[1] = compound: C#Cc1cccc(Nc2ncnc3cc(OCCOC)c(OCCOC)cc23)c1 [erlotinib]
Procedure, shortened: (§1)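 Soluble protein was defined as the supernatant after 21,000xg for 90 min. It came from K562 cells at 2×10^6 cells/mL given 10 μM compound for 30 min, heated in aliquots for 3 min across 48°C-58°C, pooled, and extracted in PBS with 0.5% NP-40 at 4°C, and was quantified by TMTpro 16plex LC-MS/MS with equalised channel sums. Thermal stability against control samples, from duplicates, is reported as log2 fold change.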

[2] = compound: C/C(=N\NC(=O)C1=CC(=CC=C1)S(=O)(=O)N2CCOCC2)/C3=C(C=CC(=C3)Cl)O
Procedure, shortened: as §1

[3] = compound: C1=CC(=C(C=C1Cl)C2=NC3=NC=CN=C3C(=N2)NC4=CC=NC=C4)F
Procedure, shortened: as §1

[4] = compound: C1=CC(=CC=C1C2=NC3=C(N2)C=C(C=C3)C(=O)N)OC4=CC=C(C=C4)Cl
Procedure, shortened: as §1

[5] = compound: C1=CC2=C(C=CC(=C2)/C=C\3/C(=O)NC(=NCC4=CC=CS4)S3)N=C1
Procedure, shortened: as §1

[6] = compound: C1=CC2=NC=CN=C2C=C1/C=C/3\C(=O)NC(=O)S3
Procedure, shortened: as §1

[7] = compound: C1=CC=C(C=C1)C2=NC(=C(N2)C3=CC=NC=C3)C4=CC(=C(C=C4)Cl)O
Procedure, shortened: as §1

[8] = compound: C1=CC=C2C(=C1)C3=NNC4=CC=CC(=C43)C2=O
Procedure, shortened: as §1

[9] = compound: C1CCN(C1)C(=O)NC2=CC=CC(=C2)NC3=NC=C(C(=N3)NCCC4=CN=CN4)Br
Procedure, shortened: as §1

[10] = compound: C1CN(CCC1(CC2=CC=C(C=C2)Cl)N)C3=NC=NC4=C3C=CN4
Procedure, shortened: as §1

[11] = compound: C1COCCN1CCN2C3=CC=CC=C3N=C2NC(=O)C4=CC(=CC=C4)[N+](=O)[O-] [IRAK-1-4 Inhibitor I]
Procedure, shortened: as §1

[12] = compound: C=CC(=O)N1CCC[C@@H](n2nc(-c3ccc(Oc4ccccc4)cc3)c3c(N)ncnc32)C1 [ibrutinib]
Procedure, shortened: as §1

[13] = compound: CC(=O)c1cnc2ccc(-c3cc(Cl)c(O)c(Cl)c3)nc2c1N[C@H]1CC[C@H](CN(C)C)CC1
Procedure, shortened: as §1

[14] = compound: CC(C)(C)Cn1c(N)nc2ccc(-c3[nH]c(C(C)(C)C)nc3-c3ccc(F)cc3)nc21 [ralimetinib]
Procedure, shortened: as §1

[15] = compound: CC(C)(O)CC(=O)NCCn1ccc2ncnc(Nc3ccc(Oc4cccc(C(F)(F)F)c4)c(Cl)c3)c21
Procedure, shortened: as §1

[16] = compound: CC(C)C1=C2N=C(C=C(N2N=C1)NCC3=CC=CC=C3)NCCCCCCN
Procedure, shortened: as §1

[17] = compound: CC(C)C[C@@H](C=O)NC(=O)[C@H](CC(C)C)NC(=O)[C@H](CC(C)C)NC(=O)OCc1ccccc1
Procedure, shortened: as §1

[18] = compound: CC(C)N(C[C@H]1O[C@@H](n2cnc3c(N)ncnc32)[C@H](O)[C@@H]1O)[C@H]1C[C@@H](CCc2nc3cc(C(C)(C)C)ccc3[nH]2)C1 [pinometostat]
Procedure, shortened: as §1

[19] = compound: CC1=C(C(CC(=O)N1)C2=CC=C(C=C2)C(F)(F)F)C(=O)NC3=C(C=C4C(=C3)C=NN4)F
Procedure, shortened: as §1

[20] = compound: CC1=C(C2=C(C=C1)C(=O)C3=CC=CC=C3N2CCCN)C
Procedure, shortened: as §1

Measured: log2 fold change

SMPD4 isoform 4 (UniProt Q9NXE4)
Chain of UniProt Q9NXE4 (Q9NXE4 whole entry, looked up): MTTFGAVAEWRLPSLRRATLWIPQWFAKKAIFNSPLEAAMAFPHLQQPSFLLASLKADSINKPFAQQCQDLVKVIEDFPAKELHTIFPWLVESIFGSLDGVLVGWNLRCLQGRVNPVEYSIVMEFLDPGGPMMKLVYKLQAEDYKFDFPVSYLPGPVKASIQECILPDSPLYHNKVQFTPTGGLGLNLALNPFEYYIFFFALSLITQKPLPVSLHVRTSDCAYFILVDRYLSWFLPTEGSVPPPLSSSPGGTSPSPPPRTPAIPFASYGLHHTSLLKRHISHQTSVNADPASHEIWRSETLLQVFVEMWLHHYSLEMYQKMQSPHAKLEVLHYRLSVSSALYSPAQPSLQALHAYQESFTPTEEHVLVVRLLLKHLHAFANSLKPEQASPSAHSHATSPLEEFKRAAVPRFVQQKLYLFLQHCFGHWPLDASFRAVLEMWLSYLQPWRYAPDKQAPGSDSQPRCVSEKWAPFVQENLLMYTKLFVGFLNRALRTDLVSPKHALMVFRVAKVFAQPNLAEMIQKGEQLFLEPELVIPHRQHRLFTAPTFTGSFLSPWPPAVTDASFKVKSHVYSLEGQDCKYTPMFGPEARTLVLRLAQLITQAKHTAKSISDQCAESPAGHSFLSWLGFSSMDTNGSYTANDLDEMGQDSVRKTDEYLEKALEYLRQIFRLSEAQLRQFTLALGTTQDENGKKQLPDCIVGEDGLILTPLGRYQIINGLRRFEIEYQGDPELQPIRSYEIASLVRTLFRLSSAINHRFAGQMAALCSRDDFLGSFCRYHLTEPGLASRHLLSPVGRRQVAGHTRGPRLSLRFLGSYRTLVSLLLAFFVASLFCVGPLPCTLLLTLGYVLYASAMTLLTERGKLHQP
active: [16] -0.279
inactive: [1] 0.073 | [2] 0.064 | [3] -0.034 | [4] 0.005 | [5] 0.098 | [6] 0.158 | [7] -0.021 | [8] -0.076 | [9] 0.023 | [10] -0.011 | [11] -0.034 | [12] -0.044 | [13] 0.12 | [14] -0.072 | [15] -0.095 | [17] 0.005 | [18] -0.002 | [19] -0.019 | [20] 0.038

SORT1 (UniProt Q99523)
Chain of UniProt Q99523 (Q99523 whole entry, looked up): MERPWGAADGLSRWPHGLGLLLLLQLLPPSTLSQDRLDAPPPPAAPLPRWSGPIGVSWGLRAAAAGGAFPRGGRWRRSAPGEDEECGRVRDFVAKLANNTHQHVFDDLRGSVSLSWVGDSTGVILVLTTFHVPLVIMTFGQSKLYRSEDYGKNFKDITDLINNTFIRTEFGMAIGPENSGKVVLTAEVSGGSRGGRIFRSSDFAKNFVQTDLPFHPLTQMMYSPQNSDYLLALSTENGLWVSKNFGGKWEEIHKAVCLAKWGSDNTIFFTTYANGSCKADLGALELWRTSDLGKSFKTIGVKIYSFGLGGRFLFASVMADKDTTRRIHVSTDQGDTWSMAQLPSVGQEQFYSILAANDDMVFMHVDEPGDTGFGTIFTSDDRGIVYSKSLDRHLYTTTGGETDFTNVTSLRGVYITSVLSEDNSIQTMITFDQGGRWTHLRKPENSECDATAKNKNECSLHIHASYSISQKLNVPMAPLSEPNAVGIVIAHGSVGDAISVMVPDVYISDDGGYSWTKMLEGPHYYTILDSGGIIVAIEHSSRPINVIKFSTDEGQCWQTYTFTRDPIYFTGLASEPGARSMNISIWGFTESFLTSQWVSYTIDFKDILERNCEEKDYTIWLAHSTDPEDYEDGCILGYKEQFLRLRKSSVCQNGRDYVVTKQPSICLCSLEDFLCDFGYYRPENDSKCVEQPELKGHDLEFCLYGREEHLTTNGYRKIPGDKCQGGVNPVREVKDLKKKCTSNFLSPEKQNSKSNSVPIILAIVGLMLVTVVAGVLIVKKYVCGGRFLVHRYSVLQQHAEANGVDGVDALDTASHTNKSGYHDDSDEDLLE
inactive: [1] 0.005 | [2] -0.024 | [3] 0.03 | [4] -0.012 | [5] 0.014 | [6] 0.034 | [7] 0.022 | [8] -0.018 | [9] -0.012 | [10] 0.06 | [11] 0.044 | [12] 0.044 | [13] 0.031 | [14] -0.005 | [15] -0.027 | [16] -0.202 | [17] -0.028 | [18] -0.03 | [19] -0.002 | [20] -0.019

TFR2 (UniProt Q9UP52)
inactive: [1] 0.009 | [2] -0.019 | [3] -0.012 | [4] -0.015 | [5] 0.018 | [6] 0.016 | [7] -0.039 | [8] -0.023 | [9] 0.03 | [10] 0.018 | [11] 0.018 | [12] 0.008 | [13] -0.011 | [14] -0.018 | [15] 0.037 | [16] -0.146 | [17] 0.02 | [18] 0.02 | [19] 0.02 | [20] -0.128

STK26 (UniProt Q9P289)
active: [12] -0.272 | [13] -0.344
inactive: [1] 0.058 | [2] -0.014 | [3] 0.195 | [4] -0.014 | [5] -0.008 | [6] 0.124 | [7] -0.015 | [8] -0.08 | [9] 0.023 | [10] 0.02 | [11] 0.03 | [14] -0.022 | [15] -0.081 | [16] -0.071 | [17] 0.03 | [18] -0.019 | [19] 0.022 | [20] -0.07

SNX3 (UniProt O60493)
Chain of UniProt O60493 (O60493 whole entry, looked up): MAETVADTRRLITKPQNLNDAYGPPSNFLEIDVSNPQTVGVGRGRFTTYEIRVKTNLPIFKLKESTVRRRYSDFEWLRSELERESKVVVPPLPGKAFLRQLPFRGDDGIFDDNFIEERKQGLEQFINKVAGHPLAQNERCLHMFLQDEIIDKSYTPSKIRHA
inactive: [1] 0.129 | [2] 0.074 | [3] -0.056 | [4] -0.052 | [5] 0.078 | [6] -0.058 | [7] 0.123 | [8] -0.136 | [9] 0.026 | [10] -0.068 | [11] -0.049 | [12] 0.011 | [13] -0.028 | [14] -0.059 | [15] -0.104 | [16] -0.187 | [17] 0.084 | [18] 0.073 | [19] -0.022 | [20] 0.053

SLC4A2 (UniProt P04920)
inactive: [1] 0.015 | [2] 0.073 | [3] -0.062 | [4] 0.047 | [5] 0.076 | [6] 0.047 | [7] 0.043 | [8] -0.026 | [9] -0.023 | [10] 0.002 | [11] 0.022 | [12] -0.024 | [13] -0.015 | [14] 0.003 | [15] -0.07 | [16] -0.165 | [17] 0.143 | [18] 0.054 | [19] 0.042 | [20] 0.01

SLC38A2 (UniProt Q96QD8)
Chain of UniProt Q96QD8 (Q96QD8 whole entry, looked up): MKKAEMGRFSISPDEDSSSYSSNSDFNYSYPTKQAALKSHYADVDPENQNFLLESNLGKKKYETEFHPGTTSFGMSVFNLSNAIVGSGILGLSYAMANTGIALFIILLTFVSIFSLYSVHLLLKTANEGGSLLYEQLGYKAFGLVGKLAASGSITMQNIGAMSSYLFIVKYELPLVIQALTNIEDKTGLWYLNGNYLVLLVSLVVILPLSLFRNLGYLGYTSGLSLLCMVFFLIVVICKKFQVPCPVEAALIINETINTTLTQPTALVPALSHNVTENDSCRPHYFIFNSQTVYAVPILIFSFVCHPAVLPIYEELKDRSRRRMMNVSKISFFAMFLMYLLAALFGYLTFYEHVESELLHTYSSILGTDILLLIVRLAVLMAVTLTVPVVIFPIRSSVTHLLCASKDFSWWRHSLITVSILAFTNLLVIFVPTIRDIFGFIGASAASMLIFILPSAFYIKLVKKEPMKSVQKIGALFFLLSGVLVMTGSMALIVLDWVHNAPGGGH
active: [16] -0.28
inactive: [1] -0.093 | [2] 0.075 | [3] 0.01 | [4] 0.003 | [5] -0.039 | [6] 0.093 | [7] 0.055 | [8] 0 | [9] -0.009 | [10] 0.048 | [11] 0.018 | [12] 0.022 | [13] -0.057 | [14] -0.097 | [15] -0.12 | [17] 0.102 | [18] -0.053 | [19] 0.019 | [20] 0.01

SLC25A4 (UniProt P12235)
Chain of UniProt P12235 (P12235 whole entry, looked up): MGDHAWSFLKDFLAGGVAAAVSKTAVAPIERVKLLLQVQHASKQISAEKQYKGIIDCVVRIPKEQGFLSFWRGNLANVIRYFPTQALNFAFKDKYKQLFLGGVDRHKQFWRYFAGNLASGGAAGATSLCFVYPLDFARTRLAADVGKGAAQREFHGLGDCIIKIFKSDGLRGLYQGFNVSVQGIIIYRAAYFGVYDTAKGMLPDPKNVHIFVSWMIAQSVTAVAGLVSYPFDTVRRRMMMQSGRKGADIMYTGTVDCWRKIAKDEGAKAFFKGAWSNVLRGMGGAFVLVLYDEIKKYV
inactive: [1] 0.007 | [2] -0.016 | [3] 0.035 | [4] -0.009 | [5] -0.004 | [6] 0.042 | [7] 0.045 | [8] -0.076 | [9] -0.019 | [10] 0.021 | [11] 0.032 | [12] 0.068 | [13] 0.016 | [14] -0.007 | [15] 0.009 | [16] 0.089 | [17] 0.004 | [18] -0.02 | [19] -0.031 | [20] -0.013

SUN2 (UniProt Q9UH99)
Chain of UniProt Q9UH99 (Q9UH99 whole entry, looked up): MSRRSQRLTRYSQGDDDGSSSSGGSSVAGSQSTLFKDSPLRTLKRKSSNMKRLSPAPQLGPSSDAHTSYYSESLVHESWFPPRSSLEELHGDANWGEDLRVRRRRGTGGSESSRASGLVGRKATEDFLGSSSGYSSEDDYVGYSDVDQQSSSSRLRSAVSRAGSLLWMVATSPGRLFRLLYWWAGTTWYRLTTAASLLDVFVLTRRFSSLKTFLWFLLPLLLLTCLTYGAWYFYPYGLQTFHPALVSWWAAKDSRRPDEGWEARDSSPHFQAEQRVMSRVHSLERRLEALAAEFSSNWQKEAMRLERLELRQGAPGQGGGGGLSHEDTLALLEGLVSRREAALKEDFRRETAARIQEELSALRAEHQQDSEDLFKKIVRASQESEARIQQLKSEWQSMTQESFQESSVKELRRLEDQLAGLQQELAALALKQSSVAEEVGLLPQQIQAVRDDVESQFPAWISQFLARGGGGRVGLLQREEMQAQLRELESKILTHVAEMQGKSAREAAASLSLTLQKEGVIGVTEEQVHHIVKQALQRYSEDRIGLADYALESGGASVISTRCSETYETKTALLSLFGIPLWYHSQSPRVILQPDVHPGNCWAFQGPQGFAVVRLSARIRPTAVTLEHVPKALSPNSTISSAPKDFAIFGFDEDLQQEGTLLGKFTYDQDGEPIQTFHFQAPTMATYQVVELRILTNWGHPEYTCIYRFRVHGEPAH
active: [16] -0.211
inactive: [1] -0.067 | [2] 0.023 | [3] -0.031 | [4] -0.004 | [5] -0.012 | [6] 0.02 | [7] 0.005 | [8] -0.087 | [9] -0.038 | [10] -0.017 | [11] -0.04 | [12] 0.056 | [13] -0.044 | [14] 0.072 | [15] -0.119 | [17] 0.041 | [18] 0.027 | [19] 0.043 | [20] -0.117

TARBP1 (UniProt Q13395)
inactive: [1] 0.015 | [2] 0.062 | [3] 0.023 | [4] 0.027 | [5] -0.091 | [6] 0.065 | [7] -0.022 | [8] 0.012 | [9] -0.085 | [10] 0.019 | [11] 0.062 | [12] -0.007 | [13] -0.01 | [14] 0.003 | [15] -0.074 | [16] -0.066 | [17] 0.009 | [18] 0.041 | [19] 0.04 | [20] 0.184

STXBP5 (UniProt Q5T5C0)
inactive: [1] 0.028 | [2] 0.039 | [3] 0.097 | [4] 0.018 | [5] 0.094 | [6] 0.026 | [7] 0.036 | [8] -0.015 | [9] -0.014 | [10] 0.011 | [11] -0.025 | [12] -0.037 | [13] -0.073 | [14] 0.029 | [15] -0.038 | [16] -0.107 | [17] -0.049 | [18] 0.025 | [19] 0.018 | [20] 0.048

SUOX (UniProt P51687)
inactive: [1] 0.044 | [2] 0.047 | [3] 0.046 | [4] -0.01 | [5] 0.027 | [6] 0.036 | [7] -0.112 | [8] -0.004 | [9] 0.013 | [10] 0.087 | [11] 0.123 | [12] -0.007 | [13] 0.003 | [14] 0.012 | [15] -0.022 | [16] 0.042 | [17] 0.013 | [18] 0.016 | [19] 0.039 | [20] 0.02

SSB (UniProt P05455)
inactive: [1] -0.05 | [2] 0.045 | [3] 0.013 | [4] 0.028 | [5] -0.043 | [6] -0.014 | [7] -0.056 | [8] -0.169 | [9] -0.151 | [10] -0.03 | [11] -0.006 | [12] -0.038 | [13] -0.209 | [14] 0.017 | [15] 0.001 | [16] -0.038 | [17] 0.011 | [18] -0.005 | [19] 0.071
active: [20] -0.474

SLK isoform 2 (UniProt Q9H2G2)
Chain of UniProt Q9H2G2 (Q9H2G2 whole entry, looked up): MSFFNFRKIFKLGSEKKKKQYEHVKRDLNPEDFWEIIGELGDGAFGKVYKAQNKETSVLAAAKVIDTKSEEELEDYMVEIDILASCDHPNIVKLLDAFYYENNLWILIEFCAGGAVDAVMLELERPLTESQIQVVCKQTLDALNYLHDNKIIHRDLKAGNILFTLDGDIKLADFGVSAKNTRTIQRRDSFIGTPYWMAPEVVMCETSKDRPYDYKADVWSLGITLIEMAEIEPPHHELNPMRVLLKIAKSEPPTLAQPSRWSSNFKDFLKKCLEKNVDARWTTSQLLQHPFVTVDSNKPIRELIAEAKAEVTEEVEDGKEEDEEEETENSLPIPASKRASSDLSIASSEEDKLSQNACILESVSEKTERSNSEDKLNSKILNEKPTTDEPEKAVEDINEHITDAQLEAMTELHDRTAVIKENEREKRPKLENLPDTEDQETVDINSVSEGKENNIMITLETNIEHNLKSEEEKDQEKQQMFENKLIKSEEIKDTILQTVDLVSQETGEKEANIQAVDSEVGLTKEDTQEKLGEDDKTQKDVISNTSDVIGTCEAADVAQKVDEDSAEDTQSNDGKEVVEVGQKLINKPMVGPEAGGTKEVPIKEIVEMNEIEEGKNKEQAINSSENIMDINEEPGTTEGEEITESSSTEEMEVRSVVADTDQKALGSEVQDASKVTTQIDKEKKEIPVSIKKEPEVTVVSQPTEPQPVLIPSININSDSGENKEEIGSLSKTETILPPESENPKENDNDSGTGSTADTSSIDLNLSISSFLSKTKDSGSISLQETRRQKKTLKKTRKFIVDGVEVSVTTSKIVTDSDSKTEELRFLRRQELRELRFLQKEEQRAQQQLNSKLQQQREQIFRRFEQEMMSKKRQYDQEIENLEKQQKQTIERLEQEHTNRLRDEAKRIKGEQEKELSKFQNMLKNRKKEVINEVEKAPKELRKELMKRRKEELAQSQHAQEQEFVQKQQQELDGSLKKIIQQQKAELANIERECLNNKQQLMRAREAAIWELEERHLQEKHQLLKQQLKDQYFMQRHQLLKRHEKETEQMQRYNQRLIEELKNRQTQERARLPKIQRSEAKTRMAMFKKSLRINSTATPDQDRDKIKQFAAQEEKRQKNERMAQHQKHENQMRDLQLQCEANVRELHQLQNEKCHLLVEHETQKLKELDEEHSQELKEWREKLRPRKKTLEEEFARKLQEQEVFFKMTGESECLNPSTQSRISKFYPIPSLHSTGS
inactive: [1] -0.023 | [2] 0.083 | [3] -0.098 | [4] -0.001 | [5] 0.043 | [6] 0.075 | [7] -0.135 | [8] -0.047 | [9] -0.028 | [10] -0.057 | [11] -0.008 | [12] -0.123 | [13] 0.04 | [14] 0.005 | [15] -0.216 | [16] 0.002 | [17] 0.022 | [18] 0.022 | [19] -0.025 | [20] 0.073

SSX2 (UniProt Q16385)
Chain of UniProt Q16385 (Q16385 whole entry, looked up): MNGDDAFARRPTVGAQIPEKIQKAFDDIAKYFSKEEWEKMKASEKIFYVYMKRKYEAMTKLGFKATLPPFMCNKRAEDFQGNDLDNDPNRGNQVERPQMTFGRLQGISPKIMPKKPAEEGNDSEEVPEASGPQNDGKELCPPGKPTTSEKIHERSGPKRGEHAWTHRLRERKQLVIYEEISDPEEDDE
active: [20] -1.33
inactive: [1] -0.068 | [2] -0.078 | [3] -0.023 | [4] 0.038 | [5] 0.175 | [6] 0.044 | [7] -0.032 | [8] -0.035 | [9] -0.022 | [10] -0.004 | [11] -0.038 | [12] -0.004 | [13] -0.006 | [14] -0.03 | [15] 0.022 | [16] -0.044 | [17] 0.123 | [18] -0.065 | [19] 0.021

SPAG9 (UniProt O60271)
active: [16] -0.219
inactive: [1] 0.018 | [2] -0.025 | [3] 0.034 | [4] -0.016 | [5] 0.028 | [6] 0.039 | [7] -0.016 | [8] -0.012 | [9] 0.015 | [10] -0.009 | [11] -0.003 | [12] -0.003 | [13] 0.022 | [14] 0 | [15] -0.045 | [17] 0.016 | [18] 0.028 | [19] 0.011 | [20] -0.004
